Our source for the growth inhibition values is PubChem BioAssay (NCI).

Compounds without any hit were thinned out: in the full panel of roughly 79,000, 15% have a hit. Unmarked numbers belong to inactive results. Calls of active or inactive are those of the source. Cut-off read from the data, not from the text of the source: active = growth inhibition above about 70%; inactive = the rest.

The first test is described as follows: NCI Yeast Anticancer Drug Screen. Data for the bub3 strain (AID 167). The conditions noted are these: S. cerevisiae bub3 mutant strain, at 5.0 µM (retest, dose inferred, filed as 0.5), hits give high values. Summed up: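 Inhibition values come from growth of compound-treated mutant yeast normalised to vehicle-treated controls.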
For the compound `NC(=O)c1ccc(C(=O)Nc2ccc([As](=O)(O)O)cc2)cc1`, the growth inhibition was -7%.

Take `[C-]#[O+].[C-]#[O+].[CH3][Sn]([CH3])[c]1ccccc1.[Fe+5].[c-]1[c-][c-][cH-][c-]1`: the growth inhibition was -7%. For the compound `CC(C)(C)S.[Hg]`, the growth inhibition was 89% (active). For the compound `O=C(O)C(O)(c1ccc(-c2ccccc2)cc1)c1ccc(-c2ccccc2)cc1`, the growth inhibition was -12%. Regarding `Cc1ccc2c(-c3ccccc3)c3ccccc3[s+]c2c1`, the growth inhibition was -13%.

Take `CCOC(=O)[C]1([Pb]([CH3])([CH3])[CH3])N=NC(C(=O)OC)=C1C(=O)OC` (stereo not given): the growth inhibition is -2%. For `CCCNC1=C(C)C(=O)C2=C(C1=O)[C@H](COC(N)=O)[C@]1(OC)[C@@H]3N[C@@H]3CN21`, the growth inhibition is 2%. For `CC(=O)c1ccc(-[n+]2c(C)cc(-c3ccccc3)cc2C)cc1`, the growth inhibition is -4%.

For `CN1C(=O)C23CC4=CC=CC(O)C4N2C(=O)C1(CO)SS3` (stereo not given), the growth inhibition is 99% (active). Turning to `CCN1CCC(O)(c2ccc(O)cc2)C(C(=O)c2ccc(O)cc2)C1` (stereo not given), the growth inhibition is -9%. Take `CCCCCCCC[As](C)(=O)O`: the growth inhibition was -75%. Turning to `CCCCCCC(=O)[O][Hg][c]1ccccc1`, the growth inhibition is 99% (active).

Turning to `CCC[CH2][Sn]1([CH2]CCC)[O]C(=O)CN=Cc2ccccc2[O]1`, the growth inhibition was 90% (active). For `C[C@]12CC[C@H](O)C[C@@H]1CC[C@@H]1[C@@H]2CC[C@]2(C)C(=O)/C(=C/O)C[C@@H]12`, the growth inhibition is -4%. Turning to `CC(CCc1ccccc1)NC(C)C(O)c1ccc(O)cc1` (stereo not given), the growth inhibition was 9%.

The same test, now with this note: S. cerevisiae bub3 mutant strain, at 50.0 µM (retest, dose inferred, filed as 5.0), hits give high values.
As to `CCOC(=O)C1C(O)=C(P(=O)(C2=C(O)C(C(=O)OCC)C(c3ccc(OC(C)=O)cc3)C(C(=O)O)C2=O)N(CCCl)CCCl)C(=O)C(C(=O)O)C1c1ccc(OC(C)=O)cc1` (stereo not given), the growth inhibition was 90% (active). On to `c1ccc([As+](c2ccccc2)(c2ccccc2)c2cccc3ccccc23)cc1`, for which the growth inhibition is 99% (active). The same measure, in the same setting: in the case of `CCCCCCCCc1ccc(OCCN(CCCl)CCCl)cc1` it was 99% (active); in that of `S=C=NCCc1ccccc1`, 20%. Turning to `COC1=C(Cl)C(=O)c2ccccc2C1=O`, the growth inhibition is 98% (active). In the case of `CN(C)c1ccc(N=Nc2cccc(C(=O)[O-])c2)cc1.CN(C)c1ccc(N=Nc2cccc(C(=O)[O-])c2)cc1.NC1CCCCC1N.O=[N+]([O-])O.[Pt+4]`, the growth inhibition is 98% (active).

For the compound `CCOC(=O)c1ccc(N=Cc2ccc(N(CCCl)CCCl)cc2C)cc1`, the growth inhibition was 2%. On the same count and under the same terms, in the case of `O=c1s[se]c2ccccc12` it was 99% (active); in that of `CC1CCC2(OC1)OC1C(O)C3C4CCC5CC(OC6OC(CO)C(OC7OC(CO)C(O)C(OC8OCC(O)C(O)C8O)C7OC7OC(CO)C(O)C(OC8OC(CO)C(O)C(O)C8O)C7O)C(O)C6O)C(O)CC5(C)C4CCC3(C)C1C2C` (stereo not given), 99% (active). As to `CN(C)c1ccc(/C=C/c2cc3scc(-c4ccccc4)[n+]3c3ccccc23)cc1`, the growth inhibition is 97% (active). As to `CSCCC([NH-])C(=O)O.CSCCC([NH-])C(=O)O.[Zn+2]` (stereo not given), the growth inhibition is 6%. Consider `O=C(O)CN1CCN(CC(=O)O)CC(=O)[O][Hg][O]C(=O)C1`, for which the growth inhibition is 100% (active). The same measure, in the same setting: next, `Cc1c2ccncc2c(CN(CCCl)CCCl)c2c3ccccc3n(C)c12`: 80% (active). As to `COc1ccc(P2(=S)Oc3ccc(C(c4ccccc4)(c4ccccc4)c4ccccc4)cc3O2)cc1` (stereo not given), the growth inhibition is 98% (active).

For `Cc1cc[n+](C2=C(Nc3c(C)cccc3C)C(=O)c3ccccc3C2=O)cc1`, the growth inhibition was 66%.

Take `C(#C[PH+](c1ccccc1)c1ccccc1)c1ccccc1.C(#C[PH+](c1ccccc1)c1ccccc1)c1ccccc1.C(#C[PH+](c1ccccc1)c1ccccc1)c1ccccc1.[C-]#[O+].[C-]#[O+].[C-]#[O+].[Cr]`: the growth inhibition was 39%. Regarding `CC(=O)O.[RuH].c1ccc([PH+](c2ccccc2)c2ccccc2)cc1.c1ccc([PH+](c2ccccc2)c2ccccc2)cc1.c1ccc([PH+](c2ccccc2)c2ccccc2)cc1`, the growth inhibition is 89% (active). Still for that read-out and setting: in the case of `O=C(N/N=C/c1cc(Br)cc(Br)c1[O-])c1ccccc1O.O=C(N/N=C/c1cc(Br)cc(Br)c1[O-])c1ccccc1O.[Ni+2]` it was 97% (active); in that of `O=C(C[n+]1ccccc1)C1CCc2ccccc2C1` (stereo not given), -3%; in that of `CC(=O)[O-].CC(=O)[O-].O=C(N/N=C/c1cc(Cl)cc(Cl)c1[OH2+])c1ccncc1.[Zn+2]`, 10%. With `ClCCN(CCCl)CCN1c2ccc3ccccc3c2Sc2ccc3ccccc3c21`, the growth inhibition is 79% (active).

Regarding `C=CCc1cc(Cl)ccc1OC(=O)N(C)C`, the growth inhibition is -21%. As to `CC(=O)[O][Sn]([CH3])([CH3])[c]1ccccc1`, the growth inhibition is 83% (active). Still for that read-out and setting: next, `NCCNCCNCCNCCN` (tested in a mixture with another compound): -5%; `CC(=O)[CH-]C(C)=O.CC(=O)[CH-]C(C)=O.[O-]c1ccccc1.[O-]c1ccccc1.[Ti+4]`: 6%. As for `NC(=O)c1ccc(C(=O)Nc2ccc([As](=O)(O)O)cc2)cc1`, the growth inhibition was 1%.

Regarding `[C-]#[O+].[C-]#[O+].[CH3][Sn]([CH3])[c]1ccccc1.[Fe+5].[c-]1[c-][c-][cH-][c-]1`, the growth inhibition was 90% (active). Still for that read-out and setting: next, `CC(C)(C)S.[Hg]`: 99% (active); `O=C(O)C(O)(c1ccc(-c2ccccc2)cc1)c1ccc(-c2ccccc2)cc1`: 93% (active). On the same count and under the same terms, in the case of `Cc1ccc2c(-c3ccccc3)c3ccccc3[s+]c2c1` it was 99% (active).

On to `CCOC(=O)[C]1([Pb]([CH3])([CH3])[CH3])N=NC(C(=O)OC)=C1C(=O)OC` (stereo not given), for which the growth inhibition is 32%. With `CCCNC1=C(C)C(=O)C2=C(C1=O)[C@H](COC(N)=O)[C@]1(OC)[C@@H]3N[C@@H]3CN21`, the growth inhibition was 37%. Turning to `CC(=O)c1ccc(-[n+]2c(C)cc(-c3ccccc3)cc2C)cc1`, the growth inhibition was -1%. As to `CN1C(=O)C23CC4=CC=CC(O)C4N2C(=O)C1(CO)SS3` (stereo not given), the growth inhibition was 99% (active). For the compound `CCN1CCC(O)(c2ccc(O)cc2)C(C(=O)c2ccc(O)cc2)C1` (stereo not given), the growth inhibition is 19%. With `CCCCCCCC[As](C)(=O)O`, the growth inhibition was -71%. With `CCCCCCC(=O)[O][Hg][c]1ccccc1`, the growth inhibition was 99% (active). As to `CCC[CH2][Sn]1([CH2]CCC)[O]C(=O)CN=Cc2ccccc2[O]1`, the growth inhibition was 90% (active).

With `C[C@]12CC[C@H](O)C[C@@H]1CC[C@@H]1[C@@H]2CC[C@]2(C)C(=O)/C(=C/O)C[C@@H]12`, the growth inhibition was 84% (active). As for `CC(CCc1ccccc1)NC(C)C(O)c1ccc(O)cc1` (stereo not given), the growth inhibition was 40%.
